# SKKanGAS inh: S. pyogenes SKKanGAS growth inhibitors in kanamycin, primary screen, streptokinase expression inhibitor project, SKKanGAS strain, BacTiter-Glo luminescence. 6 h. inhibition, % at 7.5 µM. 300,000 tested, 1.3% active. AID 1662, 2009;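 active = mean replicate score, as percent of positive control median, at least 50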;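 also: strain carries kanamycin resistance gene driven by streptokinase promoter and grows in 40 µg/ml kanamycin; loss of luminescence reflects streptokinase promoter inhibition or plain growth inhibition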
# tim10-1 inh: growth inhibitors of tim10-1 mutant yeast, primary screen, luminescence, uHTS. S. cerevisiae tim10-1 ts strain growth, BacTiter-Glo, 24 h. inhibition, % at 20 µM. 330,000 tested, 2.2% active. AID 463190, 2010;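 active = inhibition of at least 40%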;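 also: mutant grown at 25 °C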
# Calb FLC: C. albicans growth inhibition with fluconazole, primary screen, CaCi-2 strain, Alamar Blue fluorescence | growth inhibition, % (concentration not given with the values) | AID 1979, 2009 | 300,000 tested, 0.57% active | C. albicans CaCi-2 (fluconazole-resistant clinical isolate) + fluconazole, 48 h;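 active = growth inhibition above about 58% in most replicates, limit read from the data, passing the limit was not always enough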;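 also: all wells also contain fluconazole at 8 µg/ml as a sub-toxic cotreatment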
# PfHsp90 set2: growth inhibition of PfHsp90-expressing yeast, primary screen, antimalarial PfHsp90 inhibitor project, S. cerevisiae, BacTiter-Glo luminescence, single point, set 2. BacTiter-Glo ATP, 48 h; yeast lacking PDR1 and PDR3 efflux regulators. 310,000 tested, 0.32% active. inhibition, % at 9.4 µM;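 active = every replicate shows inhibition above about 80%, whatever the replicate mean, limit read from the data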
# TIM10 inh: growth inhibitors of isogenic TIM10 control yeast, primary screen, counter-screen for tim10-1 yeast inhibitor project, luminescence, uHTS | S. cerevisiae TIM10 strain growth, BacTiter-Glo luminescence, 24 h | inhibition, % at 10 µM | 330,000 tested, 1.4% active;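 active = inhibition of 40% or more at the single tested concentration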;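 also: wild-type TIM10 isogenic control strain grown at permissive 25 °C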
# tim23-1 inh: growth inhibitors of tim23-1 mutant yeast, primary screen, luminescence, uHTS; S. cerevisiae tim23-1 growth, BacTiter-Glo luminescence, 24 h; inhibition, % at 20 µM; 330,000 tested, 1.3% active;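 active = growth inhibition of the mutant yeast at or above 50%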;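 also: temperature-sensitive mutant grown at 25 °C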
# tim10-1 confirm: growth inhibitors of tim10-1 mutant yeast, confirmation, single concentration, luminescence, S. cerevisiae; shares compounds with tim10-1 inh; S. cerevisiae tim10-1 ts strain growth, BacTiter-Glo, 24 h; inhibition, % at 20 µM; 7,400 tested, 56% active; AID 463213, 2010;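 active = inhibition of yeast growth at or above a set limit in either of two repeat tests at 20 µM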;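 also: tim10-1 mutant grown at permissive 25 °C to find synthetic lethal compounds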
# Hits are given with their value; 0 = inactive; - = no result shown. An excerpt weighted towards active compounds, which were near 4.7% of everything screened.
SMILES,SKKanGAS inh,tim10-1 inh,Calb FLC,PfHsp90 set2,TIM10 inh,tim23-1 inh,tim10-1 confirm
CC1CCCCN1C(=O)/C(=C\c1ccccc1)c1ccccc1 (stereo not given),0,42,0,0,0,0,31
CC(OC(=O)/C=C/c1ccc2ccccc2n1)C(=O)NCc1ccccc1 (stereo not given),0,41,0,0,0,0,0
CCn1c(CNc2cccc(Cl)c2)nnc1SCC(=O)OC1CCCCC1,0,0,0,0,0,0,-
C=CCn1c(Cc2ccccc2)n[nH]c1=S,0,0,0,0,0,0,-
COCCN(C(=O)COC(=O)CCc1c[nH]c2ccccc12)c1c(N)n(Cc2ccccc2)c(=O)[nH]c1=O,0,0,0,0,0,0,-
Cc1ccc2c(C)c(C(=O)N3CCN(Cc4ccc5c(c4)OCO5)CC3)oc2c1C,0,47,0,0,0,0,0
CCOC(=O)c1sc(NC(=O)c2cccc(S(=O)(=O)N3CCN(C)CC3)c2)cc1C,0,0,0,0,0,0,-
Cc1ccc(C(=O)O/N=C(\N)c2ccccn2)cc1,0,0,0,0,0,0,-
C#CCOc1ccc(/C=C2/C(=O)NN(c3ccc(F)cc3)C2=O)cc1OC,0,0,0,0,0,0,-
S=c1[nH]nc(CSCc2ccccc2Cl)n1-c1ccccc1,0,45.6,0,0,0,0,37.2
O=C(CSc1n[nH]c(-c2ccccc2O)n1)N1CCCc2ccccc21,0,45,0,0,0,0,0
CC(C)(C)c1ccc2c(c1)OC(C(=O)N/N=C\c1ccc[nH]1)CO2 (stereo not given),0,42.2,0,0,0,0,0
Cc1ccc(C)c(Nc2cc(C)nc(-c3ccccc3O)n2)c1,0,0,0,0,0,0,-
Cc1cc(Nc2ccccc2)nn1C(=O)c1ccc(Br)cc1,50,53,0,0,0,0,0
COc1cc(OC)cc(OC(=O)c2cccc(S(=O)(=O)N3CCN(C)CC3)c2)c1,0,0,0,-,0,0,-
Cc1ccc(OCC(=O)NNC(=S)NC(=O)C2CCCCC2)c(C)c1,90,47,0,0,0,0,0
CCCCN(Cc1ccccc1)C(=O)C1CCC(=O)N(CCc2ccccn2)C1 (stereo not given),-,0,0,0,0,0,-
Clc1cnc(N/N=C/c2ccco2)c(Cl)c1,0,0,0,0,0,0,-
O=C(Nc1ccc(S(=O)(=O)Nc2cnc3ccccc3n2)cc1)c1ccc(Cl)c([N+](=O)[O-])c1,0,0,0,0,0,0,-
COc1cc(NCCC(=O)c2cccs2)c(OC)cc1Cl,0,0,0,0,0,0,-
O=C(NCC(NS(=O)(=O)OCC(Cl)(Cl)Cl)c1ccccc1)C(F)(F)F (stereo not given),0,0,0,0,0,0,-
CCOC(=O)c1ccc(N=c2ssnc2Cl)cc1,0,41,0,0,0,0,40
Cn1nnc(NC(=S)NC(=O)c2cccc3c(Br)cccc23)n1,0,51,0,0,0,0,0
O=C(CSc1n[nH]c(=O)n1Cc1ccccc1)Nc1ccc(F)c(F)c1F,0,0,0,0,0,0,-
CC(=O)Nc1ccc(NC2CCCCC2NS(=O)(=O)c2ccc(Cl)cc2)cc1 (stereo not given),0,0,0,0,0,0,-
SMILES,SKKanGAS inh,tim10-1 inh,Calb FLC,PfHsp90 set2,TIM10 inh,tim23-1 inh,tim10-1 confirm
N#CC(C#N)=CC1=C2OC(c3ccccc3)=CC(c3ccccc3)=C2CCC1,0,48,0,0,0,0,0
N/C(=N\OC(=O)COc1ccccc1)c1cccnc1,0,0,0,0,0,0,-
N=C(N)c1ccc(/C=C/c2ccc(C(=N)N)cc2O)cc1,100,56,95,0,0,0,70
Cc1ccc(NC(=O)Cn2c([N+](=O)[O-])cnc2C)cc1Cl,0,0,0,0,0,0,-
CC(C)c1nnc(NC(=O)CCS(=O)(=O)Cc2ccccc2)s1,0,0,0,0,0,0,-
CC(C)Oc1ccccc1C1NC(=O)CCC1[N+](=O)[O-] (stereo not given),0,0,0,0,0,0,-
O=C1c2cccnc2C(Nc2ccc(Br)cc2)N1Cc1cccs1 (stereo not given),0,41,0,-,0,0,0
Cc1cccc(/C=N/n2c(COc3ccccc3)n[nH]c2=S)c1,0,43,0,0,0,0,37
O=C(Nc1ccccn1)c1ccc2c(c1)S(=O)(=O)c1ccccc1C2=O,0,0,0,0,0,0,-
O=C1c2ccccc2C(=O)N1CCc1nc2ccccc2c(=O)n1-c1ccccn1,0,48.7,0,0,0,0,0
COc1ccc(N2CCN(C(=O)COC(=O)Cc3c(F)cccc3Cl)CC2)cc1,0,45,0,0,0,0,0
CCc1ccc(Nc2n[n+](-c3ccccc3)c(/C=C/c3ccccc3)s2)cc1,0,42.7,0,-,0,0,0
COc1cccc(/C=N/n2c(C3CCCCC3)n[nH]c2=S)c1,0,0,0,0,0,0,-
O=C(CCl)Nc1c(C(=O)Nc2ccc3c(c2)OCCO3)oc2ccccc12,0,42,0,0,0,0,0
Oc1ccc(CN2CCN(c3ccccc3)CC2)c2cccnc12,55,66,0,0,0,0,0
CSc1ccccc1NC(=S)N/N=C/c1cccn1Cc1ccc(F)cc1,0,44.2,0,0,0,0,0
O=C(c1cc(C2CC2)nn1-c1ccccc1)N1CCN(c2ccccn2)CC1,-,42,-,0,0,0,0
O=C(Nc1ccccc1Br)C1CC(=O)N(c2ccc3c4c(cccc24)CC3)C1 (stereo not given),0,41,0,0,0,0,33
O=S(=O)(NCc1ccccc1)c1ccc(-c2cnc(C3CC3)o2)cc1,0,0,0,0,0,0,-
COc1ccc(C(=O)Nc2ccnn2C2CCN(Cc3ccccn3)CC2)cc1,0,0,0,0,0,0,-
CCOc1ccc(C(=O)Nc2sc3c(c2C(=O)OC)CC(C)(C)NC3(C)C)cc1,0,0,0,0,0,0,-
CCOc1ccccc1N1CCN(C(=O)Nc2cccc(Cl)c2)CC1,0,44,0,-,0,0,0
Cc1cc(C)nc(N2N=C(CSc3ccc(Cl)cc3)CC2=O)n1,0,45,0,0,0,0,0
CCOc1ccc(S(=O)(=O)Nc2ccccc2C(=O)N2CCOCC2)cc1,0,0,0,0,0,0,-
COc1nc(C)cc(C)c1S(=O)(=O)c1ccccc1C,0,0,0,0,0,0,-

# Screening data from PubChem.
